Results reported in PubChem BioAssay (NCATS).
Results filed as inconclusive are left out. Active and inactive are the calls of the source. Calls come from the whole dose curve; as a rule, active = well fitted inhibition curve with a large enough effect; inconclusive = small, poorly fitted or top-dose-only effect; inactive = no such curve, though single readings can be large or run the other way.
Potency is the fitted concentration of half-maximal effect.

The molecules below were run on Zika virus NS2B-NS3 protease (linked) (assay: 384 well plate NINDS AMC confirmatory qHTS for Zika virus inhibitors (AID 1347163; note: nearly all actives have a fitted effect of over 50% in size)). Settings: Recombinant NS2B-NS3 protease, Ac-VKTGKR-AMC fluorescence; series mostly up to 1 mM.
Method in brief: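 Fluorescence at 355/460 nm was read after 25 minutes of cleavage of 30 microM Ac-VKTGKR-AMC at room temperature, in the dark. Before substrate addition, compounds (up to 1 mM final) sat ~15 minutes with 5, 30 or 60 nM linked protease. Signals were normalized to no-enzyme and no-inhibitor wells.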
CC(C)c1cc(C(C)C)c(CC(=O)NS(=O)(=O)Oc2c(C(C)C)cccc2C(C)C)c(C(C)C)c1 was tested, and the Potency was 3.16 µM (active).
Cc1ccc(-n2[nH]c(C)c(N=Nc3cccc(-c4cccc(C(=O)O)c4)c3O)c2=O)cc1C was tested, and the Potency was 178 µM (active).
CCCCCCCCc1ccc(CCC(N)(CO)CO)cc1 was tested, and the Potency was 70.8 µM (active).
With COc1ccc(S(=O)(=O)Nc2cc(-c3c(O)ccc4ccccc34)c(O)c3ccccc23)cc1 the Potency was 31.6 µM (active).

Each molecule was assayed on Zika virus NS2B-NS3 protease (linked construct) (assay: 384 well plate NINDS Rhodamine confirmatory qHTS for Zika virus inhibitors (AID 1347164; note: nearly all actives have a fitted effect of over 65% in size)). Settings: rhodamine-110 peptide substrate fluorescence; series mostly up to 100 µM.
Method in brief: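 Compounds are incubated about 15 minutes with linked protease (5, 30 or 60 nM final). Rhodamine 110-tagged Ac-LKRR substrate (10 microM final) is added and fluorescence measured after 25 minutes.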
With CC(C)c1cc(C(C)C)c(CC(=O)NS(=O)(=O)Oc2c(C(C)C)cccc2C(C)C)c(C(C)C)c1 the Potency was “inactive”.
For Cc1ccc(-n2[nH]c(C)c(N=Nc3cccc(-c4cccc(C(=O)O)c4)c3O)c2=O)cc1C, the Potency was 7.94 µM (active).
With CCCCCCCCc1ccc(CCC(N)(CO)CO)cc1 the Potency was “inactive”.
With COc1ccc(S(=O)(=O)Nc2cc(-c3c(O)ccc4ccccc34)c(O)c3ccccc23)cc1 the Potency was 44.7 µM (active).
